# Screening data: PubChem BioAssay, NMMLSC
# RGS16-Gao: modulators of RGS16 binding to Galphao, primary screen, biochemical, human proteins, multiplexed bead flow cytometry; Regulator of G-protein signaling 16 (Homo sapiens) + Guanine nucleotide-binding protein …; actives 0.38% (n = 220,000); bead-based flow cytometry RGS16-Galphao binding, fluorescence; actives lie on both sides; binding response (% of control), % at 10 µM;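 further: Galphao activated by GDP with aluminum fluoride before binding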
# Target sequence (O15492 whole entry, looked up): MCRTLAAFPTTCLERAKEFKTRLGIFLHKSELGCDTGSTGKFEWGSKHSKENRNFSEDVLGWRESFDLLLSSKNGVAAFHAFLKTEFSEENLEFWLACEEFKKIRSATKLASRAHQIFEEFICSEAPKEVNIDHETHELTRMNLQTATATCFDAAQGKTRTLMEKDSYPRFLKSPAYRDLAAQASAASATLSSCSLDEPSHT
# Target sequence (P09471 whole entry, looked up): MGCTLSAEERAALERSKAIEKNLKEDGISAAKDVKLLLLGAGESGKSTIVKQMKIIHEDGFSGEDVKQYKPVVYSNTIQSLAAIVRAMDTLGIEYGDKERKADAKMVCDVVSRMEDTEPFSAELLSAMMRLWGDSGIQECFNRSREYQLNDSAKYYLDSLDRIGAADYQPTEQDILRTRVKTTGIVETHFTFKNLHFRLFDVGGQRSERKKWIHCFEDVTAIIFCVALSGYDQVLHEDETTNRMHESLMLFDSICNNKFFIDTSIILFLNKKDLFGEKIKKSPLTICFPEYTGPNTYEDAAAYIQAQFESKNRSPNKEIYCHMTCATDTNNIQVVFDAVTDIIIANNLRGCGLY
# Avidin fluor: green autofluorescence of compounds with avidin beads – biophysical, 488/530 nm, flow cytometry, artefact control, profiling panel. compound fluorescence 488/530 nm; stronger effect = higher value. actives 0.38% (n = 220,000). fluorescence (KMESF) at 10 µM; in the data active means fluorescence above about 47
# GSH bead fluor: compound fluorescence on glutathione beads, profiling panel, artefact control, biophysical, 488/530 nm, flow cytometry; GSH beads flow cytometry, compound fluorescence 488/530 nm; stronger effect = higher value; fluorescence (KMESF) at 10 µM; actives 0.25% (n = 190,000); in the data active means fluorescence above about 89;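 further: glutathione beads carrying GST-tagged Bcl family fusion proteins plus one bare bead set; values are compound well signal with DMSO vehicle wells as background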
# RGS4-Gao reg: modulators of RGS4 binding to Galphao, primary screen, biochemical, multiplexed bead flow cytometry; actives 0.33% (n = 220,000); binding response (% of control), % at 10 µM; actives lie on both sides; in the data active means binding response below about 49% or above about 150%; inactive means in between;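 further: fluorescent Galphao activated with aluminum fluoride binding bead-coupled RGS4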
# Target sequence (P09471 whole entry, looked up): as above
# RGS7-Gao reg: RGS7-Galphao binding modulators, primary screen, biochemical, multiplexed bead flow cytometry; Guanine nucleotide-binding protein G(o) subunit alpha (Homo sapiens), P09471; binding response (% of control), % at 10 µM; actives 0.35% (n = 220,000); actives lie on both sides; in the data active means binding response below about 49% or above about 150%; inconclusive means no clear call, values can overlap the other calls; inactive means in between;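 further: fluorescent Galphao held in activated GDP-AlF4 state binding bead-coupled RGS7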
# RGS8-Gao reg: RGS8-Galphao binding modulators, primary screen, biochemical, multiplexed bead flow cytometry; Guanine nucleotide-binding protein G(o) subunit alpha (Homo sapiens), P09471; actives lie on both sides; response (percent of control binding), % at 10 µM; actives 0.34% (n = 220,000); AID 1423, 2008; in the data active means response below about 60% or above about 140%; inactive means in between;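 further: Galphao activated as the GDP aluminium fluoride complex binding bead-coupled RGS8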
# RGS4-Gao HTS: modulators of RGS–Galpha-o binding, primary screen, biochemical, multiplexed beads, flow cytometry, RGS4/7/8/16/19; shares compounds with RGS16-Gao; multiplexed bead flow cytometry; RGS4–Galpha-o binding response, % at 10 µM; actives 99% (n = 1,600);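 further: fluorescently labeled Galpha-o bound to GDP with aluminium fluoride binding biotinylated RGS beads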
# Avidin counter: disruption of biotin probe capture by avidin, counter-screen for RGS protein interaction modulators, biochemical, flow cytometry, bead-based | shares compounds with RGS16-Gao | inhibition, % at 10 µM | streptavidin beads, fluorescein-biotin binding | 1,700 tested, under 10 active;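 active means inhibition above 50%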;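 further: median green fluorescence of gated singlet beads compared with DMSO control wells; 0% = DMSO wells and 100% = complete loss of bead fluorescence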
# RGS8-Gao single: RGS8-Galphao binding modulators, confirmation, biochemical, multiplexed bead flow cytometry, single concentration; shares compounds with RGS16-Gao; bead-based flow cytometry RGS8-Galphao binding, fluorescence; actives lie on both sides; binding response (% of control), % at 10 µM; actives 3% (n = 1,700); AID 1836, 2009; in the data active means binding response below about 72% or above about 130%; inactive means in between;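 further: Galphao activated as GDP AlF4 complex before binding bead RGS8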
# RGS7-Gao confirm: RGS7-Galphao binding modulators, confirmation, biochemical, multiplexed bead flow cytometry, single concentration. shares compounds with RGS16-Gao. bead-based flow cytometry RGS7-Galphao binding; actives lie on both sides. response (percent of control binding), % at 10 µM. actives 7.8% (n = 1,700). AID 1837, 2009; in the data active means response below about 75% or above about 130%; inactive means in between;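 further: fluorescent Galphao activated with GDP and aluminum fluoride binding bead-coupled RGS7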
# RGS16-Gao conf: modulators of RGS16-Galphao protein binding, confirmation, biochemical, single concentration, multiplexed bead flow cytometry. shares compounds with RGS16-Gao. bead-based flow cytometry; actives lie on both sides. response (% of control binding), % at 10 µM. actives 4% (n = 1,700); in the data active means response below about 74% or above about 130%; inactive means in between;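 further: Galphao activated as the GDP aluminium fluoride complex binding bead-coupled RGS16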
# RGS4-Gao confirm: modulators of RGS4-Galphao protein binding, confirmation, biochemical, single concentration, multiplexed bead flow cytometry. shares compounds with RGS16-Gao. actives lie on both sides. binding response (% of control), % at 10 µM. actives 4% (n = 1,700); in the data active means binding response below about 74% or above about 130%; inactive means in between
# RGS19-Gao single: regulators of RGS19-Galphao binding, confirmation, biochemical, single point, multiplexed bead flow cytometry; actives 5% (n = 1,700); AID 1841, 2009; shares compounds with RGS16-Gao; response (percent of control binding), % at 10 µM; bead-based flow cytometry RGS19-Galphao binding; actives lie on both sides; in the data active means response below about 50% or above about 160%; inactive means in between;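 further: 100% = no compound control and 0% = blank background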
# * = called active by the depositor; i = inactive; ? = inconclusive; . = no result shown; [ ] = another dose, or the depositor's remark. Only some compounds are listed: those with a hit (about 1.2% of all), similar ones and a draw of the others. Unless noted, how the calls were made is not given here.
SMILES,RGS16-Gao,Avidin fluor,GSH bead fluor,RGS4-Gao reg,RGS7-Gao reg,RGS8-Gao reg,RGS4-Gao HTS,Avidin counter,RGS8-Gao single,RGS7-Gao confirm,RGS16-Gao conf,RGS4-Gao confirm,RGS19-Gao single
Cc1c(O)c2c3c(cccc3c1O)C(=O)N(c1ccccc1)C2=O,120,2,13,164*[activator],161*[activator],143*[activator],.,-1,95,92,93,93,92
N#Cc1ccccc1S(=O)(=O)N1CCN(c2cnccn2)CC1,101,8,20,100,97,102,.,.,.,.,.,.,.
CC(C)C(NC(=O)OCc1ccccc1)C(=O)N1CCOCCOCCOCC1 (configuration not stated),43,5,11,112,100,99,.,.,.,.,.,.,.
CCOC(=O)c1c(C)[nH]c(C(=O)COC(=O)C2CC(=O)N(Cc3ccccc3)C2)c1C (configuration not stated),511,97*,239*,166*[activator],218*[activator],163*[activator],.,0,99,95,92,95,93
O=S(=O)(NCC1CCCO1)c1ccc(Cl)nc1 (configuration not stated),.,.,.,.,.,.,.,-2,109,109,108,109,105
COc1ccc(C(=O)NC(=S)Nc2ccc3oc(=O)ccc3c2)cc1OC,243*[activator],4,18,121,116,138,121*,-2,106,108,107,108,106
O=C(CCl)NC1(C(F)(F)F)C(=O)Nc2c1c(=O)[nH]c(=O)n2-c1ccccc1 (configuration not stated),102,3,.,98,?,100,.,.,.,.,.,.,.
Cc1ccccc1/C=N/n1c(-c2cc(-c3ccccc3)n[nH]2)n[nH]c1=S,30,2,.,37*,?,41*,.,-2,95,109,91,96,97
Cc1occc1-c1nnc(-c2cc([N+](=O)[O-])cc([N+](=O)[O-])c2)o1,98,11,11,96,93,98,.,.,.,.,.,.,.
COCCCNc1nc2nonc2nc1N1CCC(C(C)N2CCOCC2)CC1 (configuration not stated),102,11,11,101,97,101,.,.,.,.,.,.,.
CC(NC(=O)Cc1ccc(-c2ccccc2)cc1)c1ccccc1 (configuration not stated),222,358*,24,152*[activator],263*[activator],106,.,-2,96,123,93,98,100
COc1ccc(S(=O)(=O)Cc2ccc(C(=O)NCCc3ccc(S(N)(=O)=O)cc3)o2)cc1,183*[activator],9,22,105,110,121,105*,-1,107,85,110,93,66
CCNC(=O)c1ccccc1NC(=O)c1cccc(S(=O)(=O)N2CCOCC2)c1,-4.5*,-3,22,-14*,-3.6*,6.6*,.,0,102,104,103,101,101
O=C(COC(=O)/C=C/c1ccc(S(=O)(=O)N2CCOCC2)cc1)NC1CCCCCCC1,97,6,15,93,91,97,.,.,.,.,.,.,.
COc1ccccc1NS(=O)(=O)c1cc(NC(=O)c2ccncc2)ccc1N1CCOCC1,22*,2,7,95,94,76,95*,-1,97,102,100,98,87
CC(C)CCNC(=O)NC(=O)COC(=O)c1cc(S(=O)(=O)N2CCOCC2)ccc1N1CCCCC1,16*,0,30,25*,13*,12*,.,0,96,81,96,90,71
CCc1ccc(S(=O)(=O)NC(=S)Nc2ccccc2)cc1,100,6,12,96,93,98,.,.,.,.,.,.,.
COc1ccc(OCC(=O)Nc2ccccc2OC)cc1,422,5,5,116,111,153*[activator],116*,-1,110,117,110,111,105
Cc1cccc(NC(=S)NC(C)C(c2cccs2)N2CCN(C)CC2)c1C (configuration not stated),98,7,.,95,?,98,.,.,.,.,.,.,.
CC(C)N1CCc2c(sc(NC(=O)c3nc4ccccc4s3)c2C(N)=O)C1,108,11,12,105,101,104,.,.,.,.,.,.,.
COc1ccc(CC(=O)N2CCCc3ccccc32)cc1OC,85,10,34,100,101,96,.,.,.,.,.,.,.
O=C(O)c1cc(C(F)(F)F)nc2c(C(F)(F)F)cccc12,123,6,20,143,174*[activator],103,143*,.,.,.,.,.,.
CCc1cc(=O)[nH]c(-n2[nH]c(-c3ccccc3)cc2=O)n1,104,14,13,101,103,102,.,.,.,.,.,.,.
C=CCn1c(O)c(N=NC(=O)OCC)c2ccccc21,107,5,10,100,101,102,.,.,.,.,.,.,.
O=C(CSc1nnc2ccccn12)Nc1ccc(S(=O)(=O)N2CCOCC2)cc1,99,9,12,98,98,99,.,.,.,.,.,.,.
CCc1nnc(NC(=O)c2cccc(S(=O)(=O)N3CCc4ccccc43)c2)s1,3.0*,0,22,28*,23*,19*,.,-2,100,91,100,98,95
